Compound activity as filed in PubChem.
Cav32 inh – human Cav3.2 channel inhibition, primary screen | O95180 | Cav3.2-expressing cells, Fluo-4 calcium fluorescence FDSS; hits give low values | B-score at 10 µM | hit rate 4% among 100,000;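 active = single-dose well whose peak fluorescence ratio is a statistical outlier from its plate by either plate-standardised score or position-corrected B-score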
PostGolgi yeast – growth inhibition of a yeast mutant, post-Golgi transport screen | post-Golgi transport phenotypic cell assay | inhibition, % at 10 µM | hit rate 0.9% among 98,000 | AID 739;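 note: yeast cells grown in 1536-well plates; yeast grown about 18 h at 30C before absorbance read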
PTK2B oligo ant – blocks oligomerization of human Pyk2 in cells | Q14289 | Q293 cells, Pyk2 FERM NanoBiT luminescence; hits give low values | z-score (the deposit names both 25 µM and 10 µM) | hit rate 0.83% among 99,000 | AID 1347419;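 active = Z-score of -3 or lower, scaled per plate to the spread of control and sample wells; inactive = z-score above -3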;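 note: negative z-score means lost luminescence so less FERM oligomerization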
PostGolgi ctrl – growth of the yeast control strain, post-Golgi counter-screen | hit rate 5% among 98,000 | inhibition, % at 10 µM | AID 738 | efflux-deficient yeast background strain, growth absorbance A615, 16 h
Active calls of the source: *; . = no result given. In the library only some 8% were active in any assay of this set; here they are far more common. Cut-off read from the data, not from the text of the source, unless noted: active = inhibition above about 30%; inactive = the rest.

SMILES	Cav32 inh	PostGolgi yeast	PTK2B oligo ant	PostGolgi ctrl
CCc1nc(C)cn1S(=O)(=O)c1cc(Br)c(C)cc1OC	.	12	0.37	-1
Brc1ccc(/C=C/C=N/Nc2nc3ccccc3s2)cc1	0.64	-1	0.86	20
CCn1c(CC(C)C)n[nH]c1=S	0.44	1	0.63	-3
CCOc1ccccc1N1CCN(C(=O)c2ccncc2)CC1	.	2	-0.73	0
Cc1ccc(C2C(C(N)=S)=C(N)OC3=C2C(=O)CC(C)(C)C3)cc1 (configuration not stated)	.	.	-0.68	.
Cc1cc(C(=O)CSc2nnc(Nc3ccccc3)s2)c(C)n1CC1CCCO1 (configuration not stated)	-1.6	11	1.1	12
COc1ccc(/C=C/C(=O)NC(=S)NCCc2ccc(OC)c(OC)c2)cc1	.	-4	0.86	-13
Cc1ccc(NS(=O)(=O)c2ccc(NC(=O)c3cccs3)cc2)cc1	-0.39	-1	-0.35	-8
CCc1nc(C)cn1S(=O)(=O)c1ccc(Cl)c(Cl)c1Cl	-3.6*	-1	0.8	17
CC(C)Cc1nc(NCCN2CCOCC2)c(C#N)c2c1COC(C)(C)C2	-0.0021	51*	-1.4	100*
Cc1cc(C(=O)CSc2nncs2)c(C)n1-c1c(C)n(C)n(-c2ccccc2)c1=O	0.35	-6	0.17	36*
CC1(C)Oc2ccc(NC(=O)C3COc4ccccc4O3)cc2O1 (configuration not stated)	-2.5	-6	0.16	18
O=C(CSc1ccc2ccccc2c1)Nc1ccncc1	.	103*	2.1	92*
CCCCCCNC(=O)CC(c1ccccc1)c1cc(Br)ccc1O (configuration not stated)	-5.9*	.	-2.6	.
O=C(Nc1ccc(OCC(=O)N2CCC(Cc3ccccc3)CC2)cc1)c1ccco1	-7.2*	0	-0.02	19
CN(C)S(=O)(=O)Nc1ccc(Oc2ccccc2)cc1	-1.9	3	0.71	9
CC(Oc1ccc(Cl)cc1Cl)C(=O)Nc1ccc(S(=O)(=O)Nc2cnc3ccccc3n2)cc1 (configuration not stated)	-2.3	57*	.	49*
CN1CC(c2ccccc2Cl)C2(COc3ccccc3C2=O)C12C(=O)Nc1ccccc12 (configuration not stated)	-3.6	2	-2.9	46*
COc1ccc(OC)c(CCNC(=O)CS(=O)(=O)Cc2nc(-c3ccc(C)cc3)oc2C)c1	-5.9*	10	0.41	12
COc1ccc(-c2nc(C#N)c(N3CCCCCC3)o2)cc1OC	-0.62	13	-0.53	34*
COC(=O)c1c(NC(=O)c2nc3nc(C)cc(C(F)F)n3n2)sc2c1CCC2	-1.1	10	-0.81	34*
CC(C)C[C@H](N)c1nnc(S(=O)(=O)Cc2ccc(F)cc2)o1	2.2	-6	-0.48	10
CN(c1cccc(NC(=O)CN(c2ccc(C34CC5CC(CC(C5)C3)C4)cc2)S(C)(=O)=O)c1)S(C)(=O)=O	-2.4	8	-0.9	11
CC(C)(C)Cc1nc2ccccc2n1CCc1ccccc1	-4.3*	0	-0.52	25
O=C(/C=C/c1ccccc1)NC(=S)NNC(=O)Cc1cccs1	-4.1*	.	0.04	.
SMILES	Cav32 inh	PostGolgi yeast	PTK2B oligo ant	PostGolgi ctrl
Cc1ccc2cc(C(c3nnnn3C3CCCC3)N3CCN(c4ccc(F)cc4)CC3)c(=O)[nH]c2c1 (configuration not stated)	-5.3*	2	2.6	8
Cn1c(=O)c2c(-c3ccccc3)n(CCCN3CCOCC3)cc2n(C)c1=O	0.16	1	-0.67	9
CCOCCCNC(=O)C(c1ccc(Cl)cc1)N1CCN(c2ccccc2)CC1 (configuration not stated)	-1.4	5	.	31*
Cc1cc2nc(SCC(=O)N(C)C)c3c(c2cc1C)CCCC3	-1.1	0	0.06	31*
O=c1oc2cc(Oc3c([N+](=O)[O-])cc(C(F)(F)F)cc3[N+](=O)[O-])ccc2c2c1CCCC2	-1	106*	-0.26	85*
CCOC(=O)c1sc2nc3n(c(=O)c2c1C)CCCCC3	-0.12	-5	-0.03	30*
CCOC(=O)C1=C(c2ccccc2)NC(SCC(=O)Nc2cccc(C)c2)=C(C#N)C1c1ccco1 (configuration not stated)	-2.1	-20	-4*	1
COc1ccccc1/C=C/C(=O)c1cc(Br)ccc1OC(=O)c1ccco1	-4.5*	.	-2.9	.
COc1cccc(NC(=O)N(Cc2cc3cc(C)cc(C)c3[nH]c2=O)CC2COCCO2)c1 (configuration not stated)	-2	0	-1.4	-6
COC(=O)CSc1nnc(CNC(=O)c2cccs2)n1-c1cc(OC)ccc1OC	0.097	4	-0.37	18
CCNC(=O)/C(=C/c1ccc2c(c1)OCO2)NC(=O)c1ccc(Br)cc1	-0.83	3	0.33	5
Cc1ccc(N(C(=O)Cn2nnc(-c3ccc(F)cc3)n2)C(CC(C)C)C(=O)NCC2CCCO2)cc1 (configuration not stated)	-7.4*	3	-0.33	2
Cc1nnc(SCCC(=O)Nc2nc(-c3ccccc3)ns2)s1	-5*	-17	-0.15	5
COc1ccc(CN2[C@@H](CC(=O)O)c3ccccc3S2(=O)=O)cc1	0.15	.	.	.
O=C(CCN1C(=O)c2ccccc2C1=O)N1CCN(C2c3ccccc3-c3ccccc32)CC1	-4.2	-1	-1.8	53*
O=S1(=O)C=C(Sc2nnc(-c3ccccc3)o2)c2ccccc21	.	88*	-2.1	31*
Cc1c(Cc2ccccc2)c(=O)oc2c(C)c(OCc3nn[nH]n3)ccc12	-3.6	31*	-1.1	1
Cc1[nH]c2ccccc2c1SCCNC(=O)c1ccc(Br)o1	-4.1*	.	-1.2	.
Clc1ccc(Cn2c(-c3cccnc3Cl)nc3ccccc32)cc1	-4	7	-2.2	18
COc1cccc(CNC(=O)C2CCCN(S(=O)(=O)c3cccc4nonc34)C2)c1 (configuration not stated)	0.56	-8	0.73	-8
CCCCCn1c(N2CCC(Cc3ccccc3)CC2)nc2c1c(=O)[nH]c(=O)n2C	-4.8*	.	.	.
CC(C)(C)c1nn2cnnc2n(/N=C/c2ccc(O)cc2)c1=O	.	.	0.91	.
COc1cc2[nH]c3c(c2cc1OC)CCN1CCCC[C@@H]31	0.49	.	.	.
Cc1nonc1OCCNC(=O)C12CC3CC(CC(C3)C1)C2	0.19	-10	0.82	10
O=C(NN=C1c2ccccc2-c2ccccc21)c1ccccc1Br	-4*	0	0.18	3
SMILES	Cav32 inh	PostGolgi yeast	PTK2B oligo ant	PostGolgi ctrl
COC(=O)Oc1nsnc1N1CCOCC1	-0.018	1	-0.4	0
Cc1cc(C)nc(NC(=O)COc2cc(Cl)cc(Cl)c2)n1	-0.094	9	0.08	32*
CCOc1ccccc1NC(=O)CSc1nc2cccnc2n1C	-0.025	2	0.34	4
COc1ccc(-c2[nH]c(-c3ccc4c(c3)OCO4)nc2-c2ccccc2)cc1	-1	62*	-2.2	34*
COC(=O)C1=C(C(=O)OC)[C@@H]2N(C)c3ccc(OC)cc3[C@@]23C[C@@H](C(=O)OC)N(C(=O)COCc2ccccc2)C3=N1	-0.034	.	.	.
COc1ccc(C(=O)N[C@H]2COC(C)(C)O[C@H]2c2ccccc2)cc1	0.73	8	0.25	2
O=C(NCc1ccccc1)C(=O)NCC1OCCN1S(=O)(=O)c1cccs1 (configuration not stated)	0.61	.	.	.
